Data taken from PubChem BioAssay (NCI).
This is part of a sample that, as a whole, favours compounds with a hit. Of some 79,000 tested, about 15% had one in any assay. Active and inactive are the calls of the source. No stated cut-off is given here; in the data, active means growth inhibition above about 70%; inactive means the rest.

Experiments:
[1] = NCI Yeast Anticancer Drug Screen. Data for the rad52 strain (AID 147);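 further: 0% = growth of vehicle-treated control cultures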; conditions: S. cerevisiae rad52 mutant growth inhibition, active compounds read high
In short: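 DNA repair-defective yeast; compound exposure; growth scored against vehicle controls.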

[2] = NCI Yeast Anticancer Drug Screen. Data for the wt1 strain (AID 149);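 further: 0% = growth of vehicle-treated wt1 cultures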; conditions: S. cerevisiae wt1 strain (SPY 50644) growth inhibition, active compounds read high
In short: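 Each compound is tested on wt1 yeast and the loss of growth versus vehicle gives the inhibition value.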

[3] = NCI Yeast Anticancer Drug Screen. Data for the rad50EPP+ strain (AID 151);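 further: 0% = growth of vehicle-treated control cultures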; conditions: S. cerevisiae rad50 mutant strain, active compounds read high
In short: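 rad50EPP+ yeast treated with test compounds. Readout: growth vs vehicle control.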

[4] = NCI Yeast Anticancer Drug Screen. Data for the mgt1 strain (AID 153); conditions: S. cerevisiae mgt1 mutant growth inhibition, active compounds read high
In short: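 Growth inhibition relative to vehicle controls was scored for the mgt1 yeast strain after compound exposure.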

[5] = NCI Yeast Anticancer Drug Screen. Data for the rad50 strain (AID 155);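 further: 0% = growth of vehicle-only cultures of the same strain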; conditions: S. cerevisiae rad50 strain growth inhibition, active compounds read high
In short: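 Vehicle-treated cultures provide the reference for the growth inhibition reported for compound-exposed, repair-deficient yeast.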

[6] = NCI Yeast Anticancer Drug Screen. Data for the mec2-1 strain (AID 157); conditions: S. cerevisiae mec2-1 strain, active compounds read high
In short: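 Growth inhibition is read against vehicle-treated controls after compound exposure of the mec2-1 yeast strain, which is defective in DNA damage repair or cell cycle control.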

[7] = NCI Yeast Anticancer Drug Screen. Data for the rad14 strain (AID 159);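 further: 0% = growth of vehicle-treated control cultures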; conditions: S. cerevisiae rad14 strain growth inhibition, active compounds read high
In short: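 Inhibition of growth is reported for a repair-deficient yeast mutant following compound treatment, calculated relative to cultures that received vehicle.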

[8] = NCI Yeast Anticancer Drug Screen. Data for the sgs1 mgt1 strain (AID 161);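 further: 0% = growth of cultures given vehicle only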; conditions: S. cerevisiae sgs1 mgt1 strain, active compounds read high
In short: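 Yeast cells carrying a defined DNA-repair defect were exposed to test compounds. Growth inhibition was measured relative to vehicle-treated controls.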

[9] = NCI Yeast Anticancer Drug Screen. Data for the CLN2oe strain (AID 163);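 further: 0% = growth of vehicle-only control cultures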; conditions: S. cerevisiae CLN2oe strain, active compounds read high
In short: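 Compound-treated yeast; growth vs vehicle ctrl = % inhibition. Genetically altered strain (cell-cycle control).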

[10] = NCI Yeast Anticancer Drug Screen. Data for the cln2 rad14 strain (AID 165);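 further: 0% = growth equal to vehicle treated cultures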; conditions: S. cerevisiae cln2 rad14 strain, active compounds read high
In short: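 Growth inhibition, relative to vehicle-treated controls, is the read-out. The test organism is a yeast strain with defined genetic alterations, cln2 rad14.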

[11] = NCI Yeast Anticancer Drug Screen. Data for the bub3 strain (AID 167); conditions: S. cerevisiae bub3 mutant strain, active compounds read high
In short: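 Mutant yeast screening strain plus compound; vehicle-treated cultures serve as the 0% inhibition reference.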

[12] = NCI Yeast Anticancer Drug Screen. Data for the wt2 strain (AID 169); conditions: S. cerevisiae wt2 strain growth inhibition, active compounds read high
In short: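 Compound exposure of yeast; growth compared with vehicle controls; inhibition reported.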

[13] = NCI Yeast Anticancer Drug Screen. Data for the mlh1 strain (AID 171);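 further: 0% = growth of vehicle-treated control cultures of the same strain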; conditions: S. cerevisiae mlh1 strain growth inhibition, active compounds read high
In short: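 Compounds are applied to a genetically altered yeast strain, and its growth is compared with that of vehicle-treated cultures to give percent inhibition.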

[14] = NCI Yeast Anticancer Drug Screen. Data for the sgs1 strain (AID 173);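 further: 0% = growth of vehicle-only control cultures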; conditions: S. cerevisiae sgs1 mutant, active compounds read high
In short: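 Compounds applied to genetically altered yeast; growth compared with vehicle-treated cultures to give % inhibition.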

[15] = NCI Yeast Anticancer Drug Screen. Data for the mlh1 rad18 strain (AID 175); conditions: S. cerevisiae mlh1 rad18 strain growth inhibition, active compounds read high
In short: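 Cells of a genetically altered yeast strain, deficient in DNA damage repair, were treated with compound. Their growth was then compared with that of vehicle-treated cultures to give inhibition.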

[16] = NCI Yeast Anticancer Drug Screen. Data for the rad18 strain (AID 177); conditions: S. cerevisiae rad18 mutant growth inhibition, active compounds read high
In short: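 Compounds are applied to a repair-deficient yeast strain, and growth is compared with that of vehicle-treated cultures to give percent inhibition.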

[17] = at 5.0 µM (retest, dose inferred, filed as 0.5)
[18] = at 50.0 µM (retest, dose inferred, filed as 5.0)

Measured: growth inhibition

C[N+](C)([O-])CCCNc1c2ccccc2nc2cccc([N+](=O)[O-])c12
active: [1]; at 3.7 µM 86% | [1]; at 11.0 µM 94% | [1]; at 33.0 µM 96% | [1]; at 100.0 µM 96% | [2]; at 33.0 µM 80% | [2]; at 100.0 µM 94% | [3]; at 11.0 µM 79% | [3]; at 33.0 µM 94% | [3]; at 100.0 µM 95% | [4]; at 33.0 µM 70% | [4]; at 100.0 µM 93% | [5]; at 11.0 µM 91% | [5]; at 33.0 µM 94% | [5]; [18] 89% | [5]; at 50.0 µM 86.8% | [5]; at 100.0 µM 95% | [6]; at 11.0 µM 93% | [6]; at 33.0 µM 97% | [6]; [18] 95% | [6]; at 50.0 µM 88% | [6]; at 100.0 µM 96% | [7]; at 3.7 µM 90% | [7]; at 11.0 µM 94% | [7]; at 33.0 µM 96% | [7]; at 100.0 µM 96% | [8]; [18] 89% | [8]; at 50.0 µM 83.2% | [9]; at 33.0 µM 82% | [9]; at 100.0 µM 93% | [10]; [17] 85% | [10]; [18] 96% | [10]; at 50.0 µM 87.2% | [11]; at 33.0 µM 79% | [11]; [18] 74% | [11]; at 100.0 µM 95% | [12]; at 33.0 µM 84% | [12]; at 100.0 µM 94% | [13]; at 33.0 µM 89% | [13]; at 100.0 µM 95% | [14]; at 1.2 µM 80% | [14]; at 3.7 µM 89% | [14]; at 11.0 µM 94% | [14]; at 33.0 µM 94% | [14]; at 100.0 µM 97% | [15]; [17] 81% | [15]; [18] 95% | [15]; at 50.0 µM 78.5% | [16]; at 1.2 µM 95% | [16]; at 3.7 µM 96% | [16]; at 11.0 µM 96% | [16]; at 33.0 µM 97% | [16]; at 100.0 µM 97%
inactive: [1]; at 1.2 µM 54% | [2]; at 1.2 µM -3% | [2]; at 3.7 µM 7% | [2]; at 11.0 µM 24% | [3]; at 1.2 µM 28% | [3]; at 3.7 µM 44% | [4]; at 1.2 µM -5% | [4]; at 3.7 µM -10% | [4]; at 11.0 µM 7% | [5]; at 1.2 µM 31% | [5]; at 3.7 µM 68% | [5]; [17] 63% | [6]; at 1.2 µM 3% | [6]; at 3.7 µM 54% | [6]; [17] 54% | [7]; at 1.2 µM 41% | [8]; [17] 41% | [9]; at 1.2 µM -2% | [9]; at 3.7 µM -1% | [9]; at 11.0 µM 33% | [11]; at 1.2 µM -25% | [11]; at 3.7 µM -14% | [11]; [17] 6% | [11]; at 11.0 µM 15% | [11]; at 50.0 µM 52.6% | [12]; at 1.2 µM -1% | [12]; at 3.7 µM 20% | [12]; at 11.0 µM 26% | [13]; at 1.2 µM 14% | [13]; at 3.7 µM 22% | [13]; at 11.0 µM 44%

CCCCN(CCCC)c1ccc(N=Nc2ccc(S(=O)(=O)O)cc2)cc1
active: [1]; at 33.0 µM 89% | [1]; at 100.0 µM 90% | [2]; at 33.0 µM 97% | [2]; at 100.0 µM 97% | [3]; at 33.0 µM 84% | [3]; at 100.0 µM 87% | [4]; at 11.0 µM 92% | [4]; at 33.0 µM 97% | [4]; at 100.0 µM 97% | [5]; at 33.0 µM 92% | [5]; [18] 99% | [5]; at 50.0 µM 87.7% | [5]; at 100.0 µM 93% | [6]; at 11.0 µM 77% | [6]; at 33.0 µM 97% | [6]; [18] 98% | [6]; at 50.0 µM 90.7% | [6]; at 100.0 µM 97% | [7]; at 33.0 µM 97% | [7]; at 100.0 µM 97% | [8]; [18] 98% | [8]; at 50.0 µM 91.7% | [9]; at 33.0 µM 97% | [9]; at 100.0 µM 96% | [10]; [18] 98% | [10]; at 50.0 µM 88.7% | [11]; at 11.0 µM 71% | [11]; at 33.0 µM 94% | [11]; [18] 96% | [11]; at 50.0 µM 89.8% | [11]; at 100.0 µM 95% | [12]; at 11.0 µM 89% | [12]; at 33.0 µM 97% | [12]; at 100.0 µM 97% | [13]; at 11.0 µM 82% | [13]; at 33.0 µM 94% | [13]; at 100.0 µM 94% | [14]; at 11.0 µM 90% | [14]; at 33.0 µM 94% | [14]; at 100.0 µM 94% | [15]; [18] 99% | [15]; at 50.0 µM 88.2% | [16]; at 33.0 µM 90% | [16]; at 100.0 µM 92%
inactive: [1]; at 1.2 µM 21% | [1]; at 3.7 µM 48% | [1]; at 11.0 µM 40% | [2]; at 1.2 µM -9% | [2]; at 3.7 µM 2% | [2]; at 11.0 µM 33% | [3]; at 1.2 µM 10% | [3]; at 3.7 µM 8% | [3]; at 11.0 µM 48% | [4]; at 1.2 µM 19% | [4]; at 3.7 µM 39% | [5]; at 1.2 µM 16% | [5]; at 3.7 µM 14% | [5]; [17] 63% | [5]; at 11.0 µM 38% | [6]; at 1.2 µM 32% | [6]; at 3.7 µM 43% | [6]; [17] 52% | [7]; at 1.2 µM -5% | [7]; at 3.7 µM 8% | [7]; at 11.0 µM 38% | [8]; [17] -48% | [9]; at 1.2 µM 12% | [9]; at 3.7 µM -15% | [9]; at 11.0 µM -8% | [10]; [17] 20% | [11]; at 1.2 µM 34% | [11]; at 3.7 µM 55% | [11]; [17] -2% | [12]; at 1.2 µM -7% | [12]; at 3.7 µM 39% | [13]; at 1.2 µM 1% | [13]; at 3.7 µM 18% | [14]; at 1.2 µM 30% | [14]; at 3.7 µM 53% | [15]; [17] 51% | [16]; at 1.2 µM -18% | [16]; at 3.7 µM 0% | [16]; at 11.0 µM 8%
